Hit rate of the full screen: of about 130,000 compounds, about 2,500 (1.9%) were called active.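 The calls were made as follows: active = signal ratio slope over the read window, or its plate-corrected B-score, at least 3 SD from the plate mean, either direction; inactive = the rest.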 The sample as a whole holds a higher share of actives than the screen did.

The target in this experiment is ATP-sensitive inward rectifier potassium channel 1 (Homo sapiens) (UniProt P48048). Description: Kir1.1 channel activity modulation, library screen – cell-based, thallium flux, MLSMR library, primary screen (AID 1918).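 Also: B-score of the F/F0 ratio slope over 7 to 12 s after thallium.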 To be noted: Tet-inducible ROMK, thallium flux fluorescence; at 10 µM; actives lie on both sides.
Chain of ATP-sensitive inward rectifier potassium channel 1 (Homo sapiens) (P48048 whole entry, looked up): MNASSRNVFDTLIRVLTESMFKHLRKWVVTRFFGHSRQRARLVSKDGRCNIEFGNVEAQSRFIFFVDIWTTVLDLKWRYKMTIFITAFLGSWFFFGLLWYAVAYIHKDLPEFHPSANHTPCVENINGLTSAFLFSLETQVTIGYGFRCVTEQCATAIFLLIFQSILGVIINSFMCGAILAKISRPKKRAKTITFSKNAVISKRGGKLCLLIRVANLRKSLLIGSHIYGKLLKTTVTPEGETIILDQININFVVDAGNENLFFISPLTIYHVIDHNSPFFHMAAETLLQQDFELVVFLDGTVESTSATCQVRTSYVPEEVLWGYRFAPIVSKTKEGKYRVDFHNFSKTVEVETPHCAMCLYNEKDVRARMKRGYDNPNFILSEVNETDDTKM
For `COc1ccccc1CC(NC(C)=O)C(=O)NC1CCN(C(=O)Nc2ccccc2Cl)CC1` (centres undefined), the B-score was -0.0342 (inactive).

As for `Cc1cc(/C=C2/NC(=O)NC2=O)c(C)n1-c1cccnc1`, the B-score was 0.0128 (inactive).

Take `COc1ccccc1Cn1c(C)nnc1-c1cnn(C)c1N`: the B-score is 0.26 (inactive).

Regarding `C/C(=N\Nc1nc(N2CCOCC2)nc(N2CCOCC2)n1)c1ccc([N+](=O)[O-])cc1`, the B-score was 0.473 (inactive).

For `COC(=O)CN1C(=O)N/C(=C/c2ccc(OC)c(C)c2OC)C1=O`, the B-score was 1.31 (inactive).

Turning to `CCNC(=O)CC1C(=O)N(c2ccc(OC)cc2)C(=S)N1CCc1ccncc1` (centres undefined), the B-score was 0.277 (inactive).

Turning to `Cc1ccc(N2C(=O)C3CC3C2=O)cc1` (centres undefined), the B-score was 1.41 (active).

On to `O=C(COC(=O)CC1CC2CCC1C2)NC(=O)NC1CCCC1` (centres undefined), for which the B-score is -0.0323 (inactive).

As for `COC(=O)CNc1nc(Cl)nc(N2CCC(C)CC2)n1`, the B-score was -0.416 (inactive).

For `CSCCNCc1cn(-c2ccc(F)cc2F)nc1-c1ccccc1C`, the B-score was -0.924 (inactive).

As for `C=CCOC(=O)C1=C(C)N=C2SCCC(=O)N2C1/C=C/c1ccccc1OC` (centres undefined), the B-score was -2.24 (inactive).

Regarding `NC(=O)C1(C(N)=O)OC1c1ccc(Cl)cc1Cl` (centres undefined), the B-score was 0.219 (inactive).

As for `C/C(=N/NC(=O)CSc1ccccn1)c1ccc([N+](=O)[O-])cc1`, the B-score is -0.494 (inactive).

With `O=S(=O)(NCc1ccco1)c1cnc(Cl)c(Cl)c1`, the B-score was 0.266 (inactive).

For the molecule `Cc1sc2c(c1C)c(=O)n(-c1ccccc1)c(=O)n2CC(=O)NCC1CCCO1` (centres undefined), the B-score is 0.885 (inactive).

Consider `CCn1cc(CN2CCCC(CNS(=O)(=O)Cc3ccccc3)C2)cn1` (centres undefined), for which the B-score was -1.12 (inactive).

For `O=C(Nc1ccccc1Cl)c1ccc2nsnc2c1`, the B-score is -0.621 (inactive).

In the case of `COC(=O)c1c(C)oc(C)c1S(=O)(=O)NCc1ccc(Cl)cc1`, the B-score is -0.884 (inactive).

For the molecule `O=C(N/N=C/c1ccccn1)c1ccc(S(=O)(=O)N2CCCCCC2)cc1`, the B-score was 1.67 (inactive).

Regarding `CC(Oc1ccc2ccccc2c1)C(=O)NNC(=S)NC(=O)c1ccco1` (centres undefined), the B-score was 2.32 (inactive).

For `Nc1nnn(CC(=O)N/N=C/c2ccc(O)cc2)n1`, the B-score was 0.102 (inactive).

Consider `Cc1ccc(CNC(=O)CC2Sc3ccccc3NC2=O)cc1` (centres undefined), for which the B-score was 1.17 (active).

Regarding `CCNC(=O)COC(=O)/C=C/c1c(C)nn(Cc2cccc(OC)c2)c1Cl`, the B-score is -0.509 (inactive).

As to `Cc1ccc(C(=O)N2CCCC(c3ccccc3)=N2)cc1`, the B-score was -0.95 (inactive).

Regarding `CCOc1ccc2cc(C#N)c(SCC(=O)OC)nc2c1`, the B-score is -0.501 (inactive).

As to `Cc1nc(COc2cccc(Cl)c2)sc1C(=O)/C=C/N(C)C`, the B-score is -0.0177 (inactive).

Consider `CCc1cccc2c(=O)c(C(=O)NCCCOC)c[nH]c12`, for which the B-score was 0.0144 (inactive).

In the case of `Cc1cc(C(=O)N/N=C\C(Br)=C\c2ccccc2)c(C)o1`, the B-score was -0.321 (inactive).

For the molecule `CC1CCN(C(=S)c2cccc(O)c2)CC1`, the B-score was 0.17 (inactive).

For `CCOc1ccc(C(C)C)cc1S(=O)(=O)n1nc(C)cc1C`, the B-score was -0.531 (inactive).

With `CN(C)c1ccc(/C=N\S(=O)(=O)c2ccccc2)cc1`, the B-score was 0.722 (inactive).

As to `CCOC(=O)c1sc(NC(=O)COc2ncnc3ccccc23)c(C(=O)OCC)c1C`, the B-score is 0.196 (inactive).

For `Cn1c(CNc2nc(-c3ccccc3)cs2)nnc1SCC(=O)c1ccccc1`, the B-score is -4.43 (active).

In the case of `CSc1nc2nc3c(c(=O)n2[nH]1)CCC3`, the B-score is 1.45 (active).

For the molecule `Cc1nc2ccccc2nc(=O)c1NNc1ccc([N+](=O)[O-])cc1`, the B-score was 3.6 (active).

`CCc1nnc(NC(=O)CSc2nc(SC)ns2)s1`: the B-score was -0.0846 (inactive).

Turning to `O=C(Nc1ccncc1)c1ccccc1[N+](=O)[O-]`, the B-score is -0.131 (inactive).

For `COc1ccccc1-n1c(=S)[nH]c2c(sc(=S)n2-c2ccc(C)cc2C)c1=O`, the B-score is 2.35 (active).

Regarding `COc1ccc2c(c1)CCC/C2=N\OC(=O)c1ccccc1F`, the B-score was -0.245 (inactive).

Regarding `COc1cc(-n2c(C)nc3cc(C(=O)NCc4ccco4)ccc32)cc(OC)c1OC`, the B-score is 2.33 (inactive).

In the case of `Cc1ccc(C(=O)O)cc1NC(=O)c1ccc(Cn2nc(C)c(Cl)c2C)o1`, the B-score was -0.188 (inactive).

`COc1ccc(C(CCNCc2ccccc2F)c2ccc(F)cc2)cc1` (centres undefined): the B-score was -2.56 (active).

On to `Cc1ccccc1CCN(CC(=O)NC1CCCCC1)C(=O)c1csnn1`, for which the B-score was -3.14 (active).

Consider `COc1ccc(NC(=O)C(C)SCc2ccccc2)cc1` (centres undefined), for which the B-score was 0.339 (inactive).

Consider `Cc1cccc2cc(CN(C(=O)c3cccs3)c3ccccc3)c(=O)[nH]c12`, for which the B-score is 0.321 (inactive).

On to `COCCNC(=O)CCCn1c(=O)c2ccccc2n(Cc2cccc([N+](=O)[O-])c2)c1=O`, for which the B-score is -1.13 (inactive).

As for `O=C(Nn1c(-c2ccccc2)nc2ccccc2c1=O)c1ccc([N+](=O)[O-])cc1`, the B-score was 1.18 (inactive).

With `Cc1ccc(-c2csc(NC(=O)c3cnccn3)n2)cc1C`, the B-score is 1.18 (inactive).

As for `CC(=O)c1cccc(CN2CCC(CO)(Cc3ccccc3)CC2)c1`, the B-score was -0.319 (inactive).

For `Cc1cc(=O)oc2c1c(C)nn2-c1ccc(Cl)cc1`, the B-score was 0.108 (inactive).

For the molecule `Cc1cccc(OP(=O)(Nc2c(C)n(C)n(-c3ccccc3)c2=O)Oc2cccc(C)c2)c1`, the B-score was -0.868 (inactive).

As for `COc1ccc(CCNC(=O)COC(=O)Cc2cc(OC)c(OC)c(OC)c2)cc1`, the B-score was 0.986 (inactive).

On to `COc1ccc(CCNC(=O)CSc2nnc(CNC(=O)c3cccs3)o2)cc1OC`, for which the B-score was -0.208 (inactive).

For `Oc1ccccc1/C=N/n1c(-c2cccs2)n[nH]c1=S`, the B-score is 0.503 (inactive).

Regarding `COc1ccc(Br)cc1C(=O)Nc1cccc(C)c1C`, the B-score is -2.34 (active).

For the molecule `O=C(C1CCCN1S(=O)(=O)c1ccc(Br)cc1)N1CCOCC1` (centres undefined), the B-score is -0.207 (inactive).

As for `CC1CCCN(S(=O)(=O)c2ccc(C(=O)Nc3nnc(-c4ccncc4)o3)cc2)C1` (centres undefined), the B-score was 0.153 (inactive).

As for `Cc1ccc(C(=O)OC2CCCN(C)C2)cc1` (centres undefined), the B-score is 0.17 (inactive).

Consider `CCC(=O)Nc1ccc(Nc2nc(Cl)nc(Nc3ccc(NC(=O)CC)cc3)n2)cc1`, for which the B-score is 0.00778 (inactive).

For the molecule `Cc1ccc2nc(COc3ccc(N(C)S(=O)(=O)c4ccccc4)cc3)cc(=O)n2c1`, the B-score was 0.648 (inactive).

In the case of `Cc1ccc(S(=O)(=O)Nc2nc(N)n(-c3ccccc3)n2)cc1`, the B-score was 0.00772 (inactive).

In the case of `COc1cccc(NC(=O)CC2C(=O)NCCN2C(=S)Nc2ccc(F)cc2)c1` (centres undefined), the B-score was -0.0401 (inactive).

For the molecule `CS(=O)(=O)c1ccc2c(c1)SC1=NC(=O)/C(=C/c3ccco3)C(=N)N12`, the B-score was 0.317 (inactive).

Turning to `COc1ccc(/C=N/NC(=O)C(C)N(c2ccc(OC)cc2)S(C)(=O)=O)cc1` (centres undefined), the B-score was -0.0127 (inactive).

As for `O=c1c2cc3c(=O)n(CC4CCCO4)c(=O)c3cc2c(=O)n1CC1CCCO1` (centres undefined), the B-score was 1.28 (inactive).

For the molecule `CC1=NN(Cc2ccccc2)C(=O)/C1=C/c1ccc(N(C)C)cc1`, the B-score is -0.804 (inactive).

Take `NC(=O)c1ccccc1N(Cc1ccccc1)S(=O)(=O)c1ccccc1`: the B-score was 3.2 (active).

With `CN1CCN(c2ccc(S(=O)(=O)N3CCCCC3)cc2NC(=O)Cc2ccccc2F)CC1`, the B-score is -4.06 (active).

Consider `CCN(CC(=O)NCc1cccs1)S(=O)(=O)c1ccc(NC(C)=O)cc1`, for which the B-score was -0.12 (inactive).

With `CCOc1ccccc1C1C(C(=O)OC)=CN(C)C=C1C(=O)OC`, the B-score was -3.43 (active).

As for `Cc1ccnc(NC(=O)CCC(=O)N(CC(=O)NCc2ccccc2)Cc2ccco2)c1`, the B-score was -0.274 (inactive).

With `CCOC(=O)C1=C(C)N=c2s/c(=C\C(=O)OC)c(=O)n2C1c1ccc(OC)cc1` (centres undefined), the B-score is -6.39 (active).

With `CNC(=S)NNC(=O)c1cccn(Cc2ccccc2)c1=O`, the B-score was 0.643 (inactive).

As to `O=c1[nH]c(-c2ccccc2)c(-c2ccccc2)[nH]1`, the B-score is -0.0963 (inactive).

As to `Cc1ccc(/C=C(\C#N)C(=O)Nc2cccc3ncccc23)o1`, the B-score is -0.963 (inactive).

Consider `CCN1CCC2(CCN(Cc3cn[nH]c3-c3ccc(OC)c(F)c3)C2)C1` (centres undefined), for which the B-score was 0.101 (inactive).

For the molecule `COc1ccccc1N1CCN(C(=O)c2ccc(Cl)c(S(=O)(=O)N3CCCC3)c2)CC1`, the B-score is -0.388 (inactive).

Regarding `Cc1[nH]n(-c2cccc(Cl)c2)c(=O)c1/C=N/n1c(C)nc2ccccc2c1=O`, the B-score was 0.302 (inactive).

On to `O=C(NC(=O)N1CCOCC1)c1ccccc1`, for which the B-score is 0.751 (inactive).

`CC(NC(=O)c1ccc(N2CCNCC2)c([N+](=O)[O-])c1)C12CC3CC(CC(C3)C1)C2` (centres undefined): the B-score is -1.39 (inactive).

As for `CC(C)OC(=O)C(C#N)c1nc2ccccc2nc1N1CCN(Cc2ccc3c(c2)OCO3)CC1` (centres undefined), the B-score was -0.0869 (inactive).

Take `COc1cccc(CN(C)CC(=O)NCc2ccccc2Cl)c1OC`: the B-score was -0.0981 (inactive).

`CCc1cc2c(=O)c(-c3ccc(F)cc3)c(C(F)(F)F)oc2cc1OCC(=O)O`: the B-score is -0.413 (inactive).

On to `COc1ccc(CC(=O)N[C@@H](CCSC)c2nc3ccccc3[nH]2)cc1`, for which the B-score was -1.58 (inactive).

On to `CCc1nnc(NC(=O)Cc2cccs2)s1`, for which the B-score is 0.627 (inactive).

For `N#C/C(=C\c1ccccc1C(F)(F)F)C(=O)Nc1ccccc1F`, the B-score is -4.23 (active).

For `COc1ccc(-c2[nH]ncc2CN(C)Cc2c(C)n[nH]c2C)c(OC)c1`, the B-score is 1.28 (active).

As to `Cc1[nH]c2ccccc2c1/C=C(/C#N)C(=O)NC(C)C`, the B-score is 0.27 (inactive).

For the molecule `Cc1cc(C)n(-c2nc(C(F)(F)F)nc3ccccc23)n1`, the B-score was -0.0244 (inactive).

For `CNC(=O)/C(C#N)=C/c1c(F)cccc1Cl`, the B-score is -5.65 (active).

Regarding `COc1cccc(NC(=O)COC(=O)CCOc2ccccc2OC)c1`, the B-score was 2.55 (inactive).

Turning to `O=[N+]([O-])c1ccc(N=Cc2c(O)ccc3ccccc23)cc1`, the B-score was -4.23 (active).

As to `CN(C)c1nc(-c2cccnc2)nc(-c2ccc(Cl)cc2)c1C#N`, the B-score is -1.03 (inactive).

For `Cc1ccc(C(NC(=O)N2CCCC2)C(Cl)(Cl)Cl)cc1F` (centres undefined), the B-score is 0.515 (inactive).

These data come from PubChem BioAssay AID1918 (Vanderbilt High Throughput Screening Facility, 2009).
